Bioassay records from PubChem.
The list is not random: actives were taken first. Their share in the collection is about 6.8%.
C diff HTS: blocks growth of Clostridium difficile | Clostridium difficile clinical isolate growth, OD600, 24 h; active compounds read low | growth activity, negative = inhibition, % at 16 µg/mL (by protocol) | hit rate 0.25% among 86,000;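 active = mean growth activity at or below -80% and every replicate also at or below -80%; inconclusive = mean at or below -80% but some replicate above -80%; inactive = mean growth activity above -80%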
T cruzi growth-1: T. cruzi proliferation inhibition. T. cruzi beta-gal in NIH3T3, GalScreen luminescence, 90 h. inhibition, % at 8.34 µM. hit rate 5.9% among 77,000;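 active = mean inhibition above about 93%, with at least 55% of replicates each passing it, limit read from the data, passing the limit was not always enough; inconclusive = only one of those two conditions holds; inactive = neither condition holds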
Pf Dd2 growth: P. falciparum Dd2 growth inhibition; SYBR Green, 72 h; active compounds read low; hit rate 2.3% among 94,000; activity change, % at 10 µM; in the data active = activity change below about -80%; inconclusive = no clear call, values can overlap the other calls
T cruzi growth-2: Trypanosoma cruzi proliferation inhibition. AID 651739. hit rate 72% among 5,600. T. cruzi beta-gal in NIH3T3, GalScreen luminescence, 90 h. shares compounds with T cruzi growth-1. inhibition, % at 8.35 µM;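 active = mean replicate inhibition above about 95% and at least 55% of replicates individually reaching it, limit read from the data; inconclusive = only one of the two criteria is met; inactive = neither criterion is met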
T cruzi growth-3: inhibitors of T. cruzi proliferation; inhibition, % at 2.09 µM; hit rate 21% among 5,600; T. cruzi beta-gal in NIH3T3, GalScreen luminescence, 90 h; shares compounds with T cruzi growth-1;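 active = mean inhibition above about 95%, with at least 55% of replicates also reaching it, limit read from the data; inconclusive = meets just one of the two conditions; inactive = meets neither condition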
NIH3T3 tox: kills mouse NIH/3T3 fibroblasts; shares compounds with T cruzi growth-1; NIH/3T3 viability, CellTiter-Glo ATP luminescence, 90 h; cytotoxicity (signal decrease), % at 8.35 µM; hit rate 14% among 5,600;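 active = mean signal decrease across replicates above about 35% based on untreated-well scatter, with enough replicates individually passing, limit read from the data; inconclusive = no rule stated though some were filed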
NIH3T3 tox 2: kills mouse NIH/3T3 fibroblasts; shares compounds with T cruzi growth-1; NIH/3T3 viability, CellTiter-Glo ATP luminescence, 90 h; inhibition, % at 24.9 µM; hit rate 56% among 5,600;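 active = mean loss of cell viability signal at or above a set limit, and enough replicates individually reaching it; inconclusive = meets only the mean limit or only the replicate share; inactive = meets neither condition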
Large screens that a line does not name were inactive (follow-up assays come after a bar, where shown).

CCC(=O)N1CC2(C1)CN(Cc1cccc(OC)c1)[C@H](CO)c1[nH]c3cc(OC)ccc3c12	none (no result: T cruzi growth-1)
CC(C)C#Cc1ccc2c(c1)O[C@@H](CN(C)C(=O)CC1CC1)[C@@H](C)CN([C@@H](C)CO)S2(=O)=O	none
CC(C)CC#Cc1ccc([C@@H]2[C@@H](CO)N3C(=O)CN(C(=O)NC4CCCC4)C[C@@H]23)cc1	none (no result: T cruzi growth-1)
CO[C@@H]1CN(C)C(=O)c2ccc(NC(=O)C3CCC3)cc2OC[C@@H](C)N(Cc2ccncc2)C[C@H]1C	none (no result: T cruzi growth-1)
CCC(=O)Nc1ccc2c(c1)C(=O)N(C)[C@@H]1CC[C@H](CC(=O)Nc3cccc(OC)c3)O[C@@H]1CO2	none
C[C@@H]1CN([C@@H](C)CO)C(=O)c2cc(NS(=O)(=O)c3ccc(F)cc3)ccc2O[C@@H](C)CCCCO[C@@H]1CN(C)S(=O)(=O)c1ccc(Cl)cc1	T cruzi growth-1 inconclusive | T cruzi growth-2 106 | T cruzi growth-3 103 | NIH3T3 tox inactive | NIH3T3 tox 2 inconclusive
Cc1ccccc1S(=O)(=O)N1CCCCN2[C@H](C1)[C@@H](c1ccc(-c3cccc(F)c3)cc1)[C@@H]2CO	T cruzi growth-1 inconclusive | T cruzi growth-2 111 | T cruzi growth-3 inactive | NIH3T3 tox inactive | NIH3T3 tox 2 73
C[C@H](CO)N1C[C@H](C)[C@H](CN(C)S(=O)(=O)c2ccccc2F)Oc2ncc(/C=C/c3ccccc3)cc2C1=O	none
O=C(C[C@H]1CC[C@@H]2[C@H](COC[C@@H](O)CN2C(=O)c2ccccc2F)O1)NCc1ccc(-c2ccccc2)cc1	none (no result: T cruzi growth-1)
O=C(C1CCCC1)N1CCCCN2[C@H](CO)[C@@H](c3ccc(-c4cccc(F)c4)cc3)[C@@H]2C1	T cruzi growth-1 103.7 | T cruzi growth-2 98.2 | T cruzi growth-3 115.4 | NIH3T3 tox 41.5 | NIH3T3 tox 2 106.3
CC(=O)N(C)C[C@H]1Oc2cc(C#Cc3cccc(F)c3)ccc2S(=O)(=O)N([C@H](C)CO)C[C@@H]1C	none
Cc1ccc(S(=O)(=O)NCC[C@@H]2CC[C@H](NC(=O)NC(C)C)[C@H](CO)O2)cc1	none
O=C([C@@H]1[C@@H](CO)[C@@H]2Cn3c(ccc(-c4ccccc4)c3=O)[C@H]1N2Cc1cccnc1)N1CCOCC1	T cruzi growth-1 97 (no result: Pf Dd2 growth) | T cruzi growth-2 inactive | T cruzi growth-3 inactive | NIH3T3 tox inactive | NIH3T3 tox 2 inactive
O=C(C[C@H]1C=C[C@@H](NC(=O)Nc2ccccc2F)[C@@H](CO)O1)NCc1ccc(Cl)cc1	none
O=C(CC1CC1)N1CC[C@@H]2[C@H]1c1cc(-c3ccc(F)cc3)ccc1N[C@@H]2CO	T cruzi growth-1 103 | T cruzi growth-2 102 | T cruzi growth-3 101 | NIH3T3 tox inactive | NIH3T3 tox 2 82
C[C@@H]1CN([C@H](C)CO)C(=O)c2cc(NC(=O)Nc3ccc(C(F)(F)F)cc3)ccc2O[C@H]1CN(C)Cc1ccc(-c2ccccc2)cc1	T cruzi growth-1 123 | T cruzi growth-2 inactive | T cruzi growth-3 inconclusive | NIH3T3 tox 84 | NIH3T3 tox 2 102
CCCNC(=O)N1C[C@H]2[C@@H](c3ccccc31)[C@H](CO)N2C(=O)CN1CCOCC1	none
COc1ccc(NC(=O)Nc2ccc3c(c2)C(=O)N([C@@H](C)CO)C[C@@H](C)[C@@H](CN(C)C(=O)Nc2ccc(C(F)(F)F)cc2)OCCCC[C@@H](C)O3)cc1	T cruzi growth-1 inconclusive | T cruzi growth-2 101 | T cruzi growth-3 107 | NIH3T3 tox inactive | NIH3T3 tox 2 inactive
C[C@H](CO)N1C[C@H](C)[C@H](CN(C)Cc2ccc3c(c2)OCO3)OCCCC[C@H](C)Oc2ccc(NC(=O)Nc3ccc(C(F)(F)F)cc3)cc2C1=O	T cruzi growth-1 inconclusive | T cruzi growth-2 104 | T cruzi growth-3 113 | NIH3T3 tox 124 | NIH3T3 tox 2 104
COCC#Cc1ccc2c(c1)O[C@@H](CN(C)S(=O)(=O)c1cccc(F)c1)[C@@H](C)CN([C@@H](C)CO)S2(=O)=O	none
COc1ccccc1-c1ccc([C@H]2[C@@H](CO)N3CCCCN(C(=O)c4cccnc4)C[C@@H]23)cc1	none
CCCC#Cc1ccc2c(c1)O[C@H](CN(C)S(=O)(=O)c1cccc(F)c1)[C@H](C)CN([C@@H](C)CO)S2(=O)=O	T cruzi growth-1 124 | T cruzi growth-2 96 | T cruzi growth-3 99 | NIH3T3 tox 43 | NIH3T3 tox 2 76
O=S(=O)(c1ccccc1)N1CCCCN2[C@H](CO)[C@H](c3ccc(C#CC4CCCC4)cc3)[C@@H]2C1	none
